Screens: PubChem, National Center for Advancing Translational Sciences (NCATS)
Sampled rows, rich in hits. Any-hit rate of the full collection: about 3.1%.
uPA generation – cell surface uPA generation inhibition. cell surface uPA generation assay, qHTS. 0.31% of 330,000 active. Potency, µM (highest dose often 38.3 µM), hits mostly inhibitors; active means well fitted inhibition curve with a large enough effect; inconclusive means small, poorly fitted or top-dose-only effect; inactive means no such curve, though single readings can be large or run the other way; tested in mouse RAW 264.7 cells; further: nearly all actives have a fitted effect of over 55% in size
RGS4 inh – human RGS4 inhibition. AID 504845. 0.039% of 390,000 active. Potency, µM (top dose mostly 114 µM), hits mostly inhibitors. Transcreener GDP fluorescence polarization, RGS4-accelerated GTP hydrolysis. P49798; active means well fitted inhibition curve with a large enough effect; inconclusive means small, poorly fitted or top-dose-only effect; inactive means no such curve, though single readings can be large or run the other way; further: nearly all actives have a fitted effect of over 75% in size
Target sequence (P49798 whole entry, looked up): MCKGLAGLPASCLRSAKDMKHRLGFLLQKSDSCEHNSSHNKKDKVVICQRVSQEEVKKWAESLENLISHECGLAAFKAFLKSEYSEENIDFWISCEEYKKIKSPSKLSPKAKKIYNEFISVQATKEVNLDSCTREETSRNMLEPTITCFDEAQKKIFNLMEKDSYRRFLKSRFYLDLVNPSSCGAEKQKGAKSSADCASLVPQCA
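MLSMR compounds (23 nl, pin-transferred) preincubated 10 min at room temperature with a 500nM (2x) first reagent, then RGS4 at 900nM (2x) plus Transcreener GDP mix added; fluorescence polarization (620/688 nm) read before and after 90 min at 30 °C.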
D3 antag – D3 dopamine receptor (human) antagonism; D3R cells, DiscoveRx beta-arrestin luminescence, antagonist mode; active compounds read low; max response, negative = inhibition, %; 2.5% of 360,000 active; AID 652054; in the data active means max response below about -50%; inconclusive means no clear call, values can overlap the other calls
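Cells expressing the human receptor were seeded at 1500 cells/well, incubated overnight at 37 degrees C in 5% CO2, then exposed to library compounds with dopamine controls for 90 minutes at 37 degrees C before luminescent detection.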
DRD3 agonist – activates the human D3 dopamine receptor. D3R DiscoveRx beta-arrestin cells, luminescence, 90 min. P35462. max activation, %. 0.58% of 410,000 active; in the data active means max activation above about 30%
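Cells at 1500/well, incubated overnight, then treated with pinned compounds (dopamine as control) for 90 min at 37 degrees C. DiscoveRx reagent added for 30 - 60 minutes at room temperature; luminescence read.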
Of the large screens only hits and unclear results are named; the others gave an inactive call.

COc1ccc(CCNc2ncnc3c2nnn3C)cc1OC	none (no result: uPA generation, D3 antag)
COc1ccc(Br)cc1CN1CCCC(C(=O)N2CCCCCC2)C1 (configuration not stated)	RGS4 inh inconclusive, D3 antag inconclusive
O=C(c1ccc(S(=O)(=O)N2CCCC2)cc1)N1CCN(Cc2ccc3c(c2)OCO3)CC1	D3 antag -52
Cc1ccccc1-c1nc(Cc2ccccc2)no1	D3 antag -53
CCc1ccc(CN(C(=O)c2ccco2)C2CCS(=O)(=O)C2)cc1 (configuration not stated)	none
COc1ccc(OC)c(-c2cc(C(=O)Nc3ccc(C)c(C)c3)no2)c1	none (no result: uPA generation, D3 antag)
Cc1ccccc1NC(=O)/C=C/c1ccc([N+](=O)[O-])s1	D3 antag -51
CN(CCOc1ccc(Br)cc1)CC(O)c1ccccc1 (configuration not stated)	none
COc1ccccc1N1CCN(Cc2ccc(-c3ccccc3[N+](=O)[O-])o2)CC1	D3 antag -86
N=c1c2c(n(Cc3ccc(Cl)c(Cl)c3)c3c1CCC3)CCCC2	none
O=C(NC(=S)NNC(=O)c1ccccc1O)c1cccc([N+](=O)[O-])c1	DRD3 agonist 43
COc1ccc(C(=O)NNC(=S)NC(=O)c2cccc([N+](=O)[O-])c2)cc1	none
CC(C)CN(C[C@@H](O)[C@H](Cc1ccccc1)NC(=O)O[C@H]1CO[C@H]2OCC[C@H]21)S(=O)(=O)c1ccc(N)cc1	none (no result: uPA generation, RGS4 inh, D3 antag)
CC[n+]1ccccc1/C=C1\Sc2ccc(C)cc2N1C	uPA generation 7.08µM
CCCCCCCCCCCCCCCCCC(=O)[O][Al]	none (no result: uPA generation, RGS4 inh, D3 antag)
COc1ccc(C(=O)NC(=S)NNC(=O)c2ccccc2O)cc1	DRD3 agonist 38
CCNC(=S)NS(=O)(=O)c1ccc(Cl)cc1	none
Cc1ccc(OCC(=O)Nc2ccc3nn(-c4ccc(C)cc4)nc3c2)cc1	none (no result: uPA generation, D3 antag)
COCc1cc(S(=O)c2ccc(Cl)cc2)nc(C)n1 (configuration not stated)	uPA generation 5µM, RGS4 inh inconclusive, D3 antag inconclusive
COc1ccc(N2CC(NC(=O)CCc3ccccc3)CC2=O)cc1OC (configuration not stated)	none (no result: uPA generation, D3 antag)
OC(CN1CCc2ccccc2C1)c1ccccc1 (configuration not stated)	none
CCCN1C(=O)c2ccccc2NC1c1ccc(OC)c(COc2ccc([N+](=O)[O-])cc2)c1 (configuration not stated)	none (no result: uPA generation, D3 antag, DRD3 agonist)
COc1ccc(N(CC(=O)Nc2cc(C)ccc2C)S(=O)(=O)c2ccc(OC)c(OC)c2)cc1	none (no result: uPA generation, D3 antag)
COc1cc(/C=C2\S/C(=N/S(=O)(=O)c3ccccc3)NC2=O)c([N+](=O)[O-])cc1OC	D3 antag -88
O=C(NCCCc1ccccc1)c1ccc(F)cc1	none
Nc1ccc(S(=O)(=O)c2ccccc2)nc1	none
CN(C)CCN1CCN(C2CN(Cc3cn(Cc4ccc(C(F)(F)F)cc4)nn3)S(=O)(=O)C2)CC1 (configuration not stated)	D3 antag inconclusive (no result: uPA generation, RGS4 inh)
COc1ccc(C(=O)C2CCCN(C/C=C/c3ccccc3OC)C2)c(OC)c1 (configuration not stated)	D3 antag -72.1
COc1ccc(CC(CC(=O)O)C(=O)NCc2ccccc2)cc1 (configuration not stated)	D3 antag -69
Cc1ccc(Cl)cc1NC(=O)c1cc2ccccc2cc1O	uPA generation inconclusive, DRD3 agonist 36
Cc1ccc(S(=O)(=O)NCCC(=O)NCc2ccccn2)cc1	none
CN(CCOc1ccc(Cl)cc1)CC(O)c1ccccc1 (configuration not stated)	D3 antag -52
N#C/C(=N\Nc1ccccc1Cl)C(=O)c1ccccc1	none
O=C(NCc1cccnc1)/C(=C/c1ccc(Cl)cc1)NC(=O)c1ccccc1	none
O=C(Nc1nc(-c2cccc([N+](=O)[O-])c2)cs1)C(c1ccccc1)c1ccccc1	D3 antag -53
CCc1ccc(C(=O)c2cn(CC(=O)Nc3ccc4c(c3)OCO4)c3ccc(OC)cc3c2=O)cc1	RGS4 inh inconclusive (no result: uPA generation, D3 antag)
CCOC(=O)N1CCN(C(=O)COc2ccc3c(c2)C(=O)CC(C)(C)O3)CC1	none
Cn1c(=O)[nH]c(=O)c2c1[nH]c(=S)n2CCCc1ccccc1	RGS4 inh inconclusive, D3 antag -54
CCn1c(SCC(=O)c2ccc(Cl)cc2)nnc1-c1ccoc1C	RGS4 inh inconclusive, D3 antag -61.3
COc1ccccc1/C=C/C=N/n1c(-c2ccc(F)cc2)n[nH]c1=S	none
O=C(NCCNC1CCC(c2ccccc2)CC1)c1ccc(F)cc1 (configuration not stated)	D3 antag -92.4 (no result: uPA generation)
O=c1c2ccccc2ncn1CCCSc1ccccc1	D3 antag -53.5
Cc1nc(SCC(=O)NCC2COc3ccccc3O2)c2c(C)c(C)sc2n1 (configuration not stated)	DRD3 agonist 93
N#Cc1ccccc1Cn1cc(/C=N/Nc2ccc([N+](=O)[O-])cn2)c2ccccc21	D3 antag -52.4
O=C(NC1CCCCCC1)c1ccc2c(c1)sc1nc(-c3ccc(F)cc3)cn12	none (no result: uPA generation, D3 antag)
